Glyco luc inh = blocks N-linked glycosylation in D54 reporter cells | D54 ERlucT glycosylation luciferase reporter, 24 h; percent of 100 nM tunicamycin response | reporter increase, % at 12.5 µM | 360,000 tested, 0.23% active | AID 588692;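 active means mean luciferase reporter signal, scaled so untreated is 0 and the glycosylation-blocking control 100, at or above a set limit in every replicate; inconclusive means mean reaches the limit but not every replicate does; inactive means mean below the limit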;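 further: luciferase carries N-glycosylation sites so blocking glycosylation raises the light; 0% = median of neutral control wells and 100% = median of 100 nM tunicamycin wells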
Vif imaging = HIV Vif inhibition; 340,000 tested, 0.35% active; HEK293T cells, Vif self-association by quenched fluorescence, imaging, 24 h; inhibition, % at 7.49 µM; in the data active means inhibition above about 50%, passing the limit was not always enough; inconclusive means no clear call, values can overlap the other calls; inactive means below about 31%
ATG4B inh = ATG4B (human) cysteine protease inhibition | Q9Y4P1 | ATG4B cleavage of LC3-PLA2, NBD-HPC fluorescence, 1 h | inhibition, % at 8.33 µM | 340,000 tested, 0.51% active; in the data active means inhibition above about 40%
CaV13 FRET inh = Primary screen for inhibitors of IQ motif and Ca2+-dependent inactivation inhibitor domain binding in CACNA1D, Förster resonance energy transfer in living cells, … | HEK cells, CFP/YFP FRET ICDI-IQ, plate reader, 10 min; percent FRET-ratio fall versus neutral wells | inhibition, % at 12.3 µM | 340,000 tested, 0.098% active | AID 743397;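 active means mean replicate inhibition of at least 30% and at least 1% of replicates passing that level; inconclusive means only one of the two criteria is met; inactive means neither criterion is met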;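 further: 0% = median of the neutral control wells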
NSD2 inh = blocks human histone methyltransferase NSD2; O96028; NSD2 peptide methylation, AlphaScreen, 120 min; inhibition, % at 12.5 µM; 310,000 tested, 0.54% active; AID 743445
Pemphigus Ab inh = blocks pemphigus antibody binding to human desmoglein-3; 310,000 tested, 0.48% active; binding (percent of control), % at 10 µM; DSG3-coupled beads, scFv-anti-DSG3-GFP binding, flow cytometry; active compounds read low; P32926; AID 588358;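 active means binding more than 3 SD below its plate's average and above zero; inconclusive means below that plate limit but binding exactly zero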;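 further: hits lower antibody fragment binding to DSG3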
Target sequence (P32926 whole entry, looked up, the tested form may be a part): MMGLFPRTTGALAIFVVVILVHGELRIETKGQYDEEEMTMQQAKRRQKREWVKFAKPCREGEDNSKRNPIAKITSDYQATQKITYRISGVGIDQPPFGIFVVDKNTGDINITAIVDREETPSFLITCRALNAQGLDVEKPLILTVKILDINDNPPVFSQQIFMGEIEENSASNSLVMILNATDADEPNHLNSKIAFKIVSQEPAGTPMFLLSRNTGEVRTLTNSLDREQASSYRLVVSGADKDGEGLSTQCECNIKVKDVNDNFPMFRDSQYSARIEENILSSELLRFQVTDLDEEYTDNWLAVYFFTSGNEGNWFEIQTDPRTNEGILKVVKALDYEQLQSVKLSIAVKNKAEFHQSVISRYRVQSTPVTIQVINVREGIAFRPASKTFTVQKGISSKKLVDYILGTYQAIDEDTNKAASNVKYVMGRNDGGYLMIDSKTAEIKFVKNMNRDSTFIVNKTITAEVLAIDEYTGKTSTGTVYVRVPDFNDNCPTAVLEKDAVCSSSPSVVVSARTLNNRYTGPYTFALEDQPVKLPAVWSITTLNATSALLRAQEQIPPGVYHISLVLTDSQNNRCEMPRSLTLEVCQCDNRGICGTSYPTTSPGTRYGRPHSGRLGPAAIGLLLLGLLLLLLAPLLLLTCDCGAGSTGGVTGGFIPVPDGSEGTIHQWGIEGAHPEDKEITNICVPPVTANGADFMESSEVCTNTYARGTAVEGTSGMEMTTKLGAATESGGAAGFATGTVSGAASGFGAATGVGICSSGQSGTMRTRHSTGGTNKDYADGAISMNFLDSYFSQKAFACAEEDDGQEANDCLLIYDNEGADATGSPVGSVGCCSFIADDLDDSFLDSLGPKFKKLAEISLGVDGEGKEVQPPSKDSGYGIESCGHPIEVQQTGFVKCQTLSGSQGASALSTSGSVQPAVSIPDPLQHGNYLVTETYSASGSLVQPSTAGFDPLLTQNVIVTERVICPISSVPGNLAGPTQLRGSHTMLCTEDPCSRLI
ATG4B conf = ATG4B (human) inhibition, single-dose confirmed | shares compounds with ATG4B inh | ATG4B protease fluorescent substrate cleavage assay | inhibition, % at 8.33 µM | 320 tested, 92% active | AID 504757; in the data active means inhibition above about 39%
PLA2 ctr = PLA2 (human) inhibition in ATG4B counter-screen | shares compounds with ATG4B inh | purified PLA2, NBD-C6-HPC fluorescence, 45 min | inhibition, % at 8.33 µM | 1,600 tested, 66% active
* hit, by the source's call. Sampled rows, rich in hits. Any-hit rate of the full collection: about 1.9%. Unless noted, no stated cut-off is given here; in the data, active means inhibition above about 50%; inactive means the rest.

Results for CCc1oc2ccccc2c1C(=O)c1cc(Br)c(O)c(Br)c1 ?
Glyco luc inh: 5.2; Vif imaging: -0.8; ATG4B inh: 95.5*; CaV13 FRET inh: -5.0; Pemphigus Ab inh: 97.8; PLA2 ctr: 96.2*

What do the screens show for `C=CCN1C(c2cccc(C(F)(F)F)c2)=CS/C1=C(/C#N)c1nnc(N2CCOCC2)n1-c1ccccc1`?
Glyco luc inh: -3.3; Vif imaging: -3.2; ATG4B inh: 49.9*; CaV13 FRET inh: -1.8; NSD2 inh: 2.8; Pemphigus Ab inh: 99.8; PLA2 ctr: 54.9*

Results for COc1cccc(NC(=O)NC2CCCc3ccccc32)c1 (stereo not drawn) ?
Glyco luc inh: -3.4; Vif imaging: -8.6; ATG4B inh: 61.8*; CaV13 FRET inh: -13.6; NSD2 inh: 2.1; Pemphigus Ab inh: 89.9; PLA2 ctr: 62.3*

How did COc1ccc(S(=O)(=O)NN(C)c2nc(C(F)(F)F)nc3ccccc23)cc1 do in these assays?
Glyco luc inh: 5.9; ATG4B inh: -11.5; CaV13 FRET inh: -3.2; NSD2 inh: -2.2; Pemphigus Ab inh: 86.5

Results for CCCCN1C(=O)C(CC(=O)NCCCN(C)C)CC(C(=O)N2CCOCC2)=C1C (stereo not drawn) ?
Glyco luc inh: 0.7; Vif imaging: -6.7; CaV13 FRET inh: -3.0; Pemphigus Ab inh: inconclusive

What do the screens show for `Cn1c(=O)n(C)c2cc(CNC(=O)[C@H]3O[C@@H](n4cnc5c(N)ncnc54)[C@H](O)[C@@H]3O)ccc21`?
Glyco luc inh: -1.4; Vif imaging: 10.9; CaV13 FRET inh: -5.8

What do the screens show for `COc1ccc(C(C)=O)cc1CSc1nc2ccccc2c(=O)n1-c1cccc(C)c1`?
Glyco luc inh: -6.2; Vif imaging: -17.8; ATG4B inh: 79.1*; CaV13 FRET inh: -9.1; NSD2 inh: -3.2; Pemphigus Ab inh: 91.9; ATG4B conf: 49.5*; PLA2 ctr: 32.7

How did O=C(NC(Cc1ccccc1)C(=O)O)OCC1c2ccccc2-c2ccccc21 (stereo not drawn) do in these assays?
Glyco luc inh: 1.8; Vif imaging: -7.1; ATG4B inh: 43.8*; CaV13 FRET inh: -4.9; NSD2 inh: 4.2; Pemphigus Ab inh: 112.0; PLA2 ctr: 62.8*

Results for Cc1cc(C)cc(N2C(=O)CN(Cc3ccccc3)C2=S)c1 ?
Glyco luc inh: -2.2; Vif imaging: -2.3; ATG4B inh: 70.3*; CaV13 FRET inh: -18.1; NSD2 inh: -1.3; Pemphigus Ab inh: 98.8; PLA2 ctr: 74.6*

Results for CCOc1cc2[nH]c(=O)n(CCCCC(=O)NC3CCCCCC3)c(=O)c2cc1OCC ?
Glyco luc inh: 0.3; Vif imaging: 3.6; ATG4B inh: 6.6; CaV13 FRET inh: -4.0; NSD2 inh: -4.9; Pemphigus Ab inh: 96.3

Results for CC1CCN(Cc2c(C(=O)N/N=C/c3cc(Cl)ccc3O)nnn2-c2nonc2N)CC1 ?
Glyco luc inh: -7.4; Vif imaging: 20.1; ATG4B inh: -2.5; CaV13 FRET inh: -7.1; NSD2 inh: -5.5; Pemphigus Ab inh: 104.8

Results for CC1(C)Cc2c(cnn2-c2ccc(F)cc2)C(NC(=O)CCn2cncn2)C1 (stereo not drawn) ?
Glyco luc inh: 2.1; Vif imaging: 8.8; ATG4B inh: 22.2; NSD2 inh: 0.9; Pemphigus Ab inh: 102.3

Results for O=C(CSc1nc2ccc(Cl)cc2[nH]1)NCCc1ccccc1 ?
Glyco luc inh: -2.5; Vif imaging: -7.4; ATG4B inh: 5.3; CaV13 FRET inh: -2.7; NSD2 inh: -1.2; Pemphigus Ab inh: 99.9

How did CC(C)c1ccc(NC2CCCN(C(=O)CCN3Cc4ccccc4C3=O)C2)cc1 (stereo not drawn) do in these assays?
Glyco luc inh: -0.6; Vif imaging: 11.3; ATG4B inh: 44.0*; CaV13 FRET inh: -7.2; NSD2 inh: 7.8; Pemphigus Ab inh: 103.0; ATG4B conf: 73.2*; PLA2 ctr: 37.6

What do the screens show for `CCOC(=O)c1c(C)[nH]c(C(=O)COC(=O)COc2ccccc2C=O)c1C`?
Glyco luc inh: 4.3; Vif imaging: 26.4; ATG4B inh: 47.4*; CaV13 FRET inh: -10.9; NSD2 inh: 1.3; Pemphigus Ab inh: 126.0; ATG4B conf: 55.7*; PLA2 ctr: 44.8

What do the screens show for `Brc1ccc2c(c1)C(c1ccc(N3CCOCC3)cc1)=NNC(c1cccs1)=N2`?
Glyco luc inh: -2.5; Vif imaging: 3.1; ATG4B inh: 65.9*; CaV13 FRET inh: -4.8; NSD2 inh: 1.0; Pemphigus Ab inh: 102.4; PLA2 ctr: 64.5*

How did CON(C)S(=O)(=O)c1cccc(C(=O)NC2CCSc3ccccc32)c1 (stereo not drawn) do in these assays?
Glyco luc inh: -0.3; Vif imaging: 6.2; ATG4B inh: -5.7; CaV13 FRET inh: -5.6; NSD2 inh: -1.8; Pemphigus Ab inh: 105.3

What do the screens show for `Cc1cc(N/N=C/c2cccc(F)c2)nc(NCc2ccccc2)n1`?
Glyco luc inh: -2.2; Vif imaging: -14.2; ATG4B inh: 72.8*; CaV13 FRET inh: 8.6; NSD2 inh: 1.2; Pemphigus Ab inh: 109.2; PLA2 ctr: 80.2*

Results for COc1ccc(S(=O)(=O)N[C@@H](C)C(=O)OCC(=O)Nc2cc3oc4ccccc4c3cc2OC)cc1 ?
Glyco luc inh: 2.7; Vif imaging: -5.8; ATG4B inh: -15.6; CaV13 FRET inh: -3.1; NSD2 inh: -5.2; Pemphigus Ab inh: 89.0

How did O=C(COc1ccccc1[N+](=O)[O-])Nc1ccccc1N1CCCC1 do in these assays?
Glyco luc inh: 1.6; Vif imaging: -1.1; ATG4B inh: 49.7*; CaV13 FRET inh: 5.2; NSD2 inh: 5.6; Pemphigus Ab inh: 103.3; PLA2 ctr: 57.6*

Results for C=CCOC(=O)c1cc(-c2ccc(/C=C3\C(=O)NC(=O)C(C#N)=C3C)o2)ccc1Cl ?
Glyco luc inh: 1.7; ATG4B inh: 69.8*; CaV13 FRET inh: -5.3; NSD2 inh: 41.6; Pemphigus Ab inh: 115.4; PLA2 ctr: 49.8

What do the screens show for `COc1ccc(NC(=O)c2cc3ccccc3o2)cc1S(=O)(=O)N1CCCCC1`?
Glyco luc inh: -3.4; Vif imaging: -14.4; ATG4B inh: -15.8; CaV13 FRET inh: -9.5; NSD2 inh: -7.3; Pemphigus Ab inh: 94.2

What do the screens show for `CCOC(=O)CSc1nc2ccccc2c(=O)n1C1CCCC1`?
Glyco luc inh: 1.1; Vif imaging: -1.7; ATG4B inh: 43.6*; CaV13 FRET inh: -5.3; NSD2 inh: -11.8; Pemphigus Ab inh: 107.5; PLA2 ctr: 64.8*

High-throughput results as filed in PubChem BioAssay.
